The results in this text go back to PubChem BioAssay.

Assay [1] is described as follows: small molecules captured by biotinylated probe aFSTL3 – biochemical, small-molecule microarray, fluorescence 635/667, stem cell growth factor project, primary screen (AID 1064).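 Further: measures binding of the biotinylated anti-FSTL3 antibody to printed compounds.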 The conditions noted are these: higher = more signal.
A short description of assay [2]: binders from COS7 lysate, DM2A8 probe, primary screen, torsin A project, cell lysate, small-molecule microarray, fluorescence 635/667 (AID 1065). The conditions noted are these: higher = more signal, COS7 lysate expressing mutant human TOR1A.
Assay [3] is described as follows: small molecules captured by biotinylated probe aFGF2 – biochemical, small-molecule microarray, fluorescence 635/667, stem cell growth factor project, primary screen (AID 1067).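 Further: measures binding of biotinylated aFGF2 protein to printed compounds on slides; z-score merges feature fluorescence and signal-to-noise across triplicate slides.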 The conditions noted are these: higher = more signal.
Assay [4] can be described thus: small molecules captured by biotinylated probe aFGF10 – biochemical, small-molecule microarray, fluorescence 635/667, stem cell growth factor project, primary screen (AID 1071).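 Further: score merges 667 nm spot intensity and signal to noise from triplicate slides.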 To be noted: higher = more signal.
The target of assay [5] is Neurogenic locus notch homolog protein 2 (Homo sapiens) (UniProt Q04721). As to the kind of experiment: small molecules binding Notch2 protein – biochemical, small-molecule microarray, 635 nm fluorescence, stem cell growth factors, primary screen (AID 1073). To be noted: higher = more signal.
Sequence of Neurogenic locus notch homolog protein 2 (Homo sapiens) (Q04721 whole entry, looked up, canonical isoform): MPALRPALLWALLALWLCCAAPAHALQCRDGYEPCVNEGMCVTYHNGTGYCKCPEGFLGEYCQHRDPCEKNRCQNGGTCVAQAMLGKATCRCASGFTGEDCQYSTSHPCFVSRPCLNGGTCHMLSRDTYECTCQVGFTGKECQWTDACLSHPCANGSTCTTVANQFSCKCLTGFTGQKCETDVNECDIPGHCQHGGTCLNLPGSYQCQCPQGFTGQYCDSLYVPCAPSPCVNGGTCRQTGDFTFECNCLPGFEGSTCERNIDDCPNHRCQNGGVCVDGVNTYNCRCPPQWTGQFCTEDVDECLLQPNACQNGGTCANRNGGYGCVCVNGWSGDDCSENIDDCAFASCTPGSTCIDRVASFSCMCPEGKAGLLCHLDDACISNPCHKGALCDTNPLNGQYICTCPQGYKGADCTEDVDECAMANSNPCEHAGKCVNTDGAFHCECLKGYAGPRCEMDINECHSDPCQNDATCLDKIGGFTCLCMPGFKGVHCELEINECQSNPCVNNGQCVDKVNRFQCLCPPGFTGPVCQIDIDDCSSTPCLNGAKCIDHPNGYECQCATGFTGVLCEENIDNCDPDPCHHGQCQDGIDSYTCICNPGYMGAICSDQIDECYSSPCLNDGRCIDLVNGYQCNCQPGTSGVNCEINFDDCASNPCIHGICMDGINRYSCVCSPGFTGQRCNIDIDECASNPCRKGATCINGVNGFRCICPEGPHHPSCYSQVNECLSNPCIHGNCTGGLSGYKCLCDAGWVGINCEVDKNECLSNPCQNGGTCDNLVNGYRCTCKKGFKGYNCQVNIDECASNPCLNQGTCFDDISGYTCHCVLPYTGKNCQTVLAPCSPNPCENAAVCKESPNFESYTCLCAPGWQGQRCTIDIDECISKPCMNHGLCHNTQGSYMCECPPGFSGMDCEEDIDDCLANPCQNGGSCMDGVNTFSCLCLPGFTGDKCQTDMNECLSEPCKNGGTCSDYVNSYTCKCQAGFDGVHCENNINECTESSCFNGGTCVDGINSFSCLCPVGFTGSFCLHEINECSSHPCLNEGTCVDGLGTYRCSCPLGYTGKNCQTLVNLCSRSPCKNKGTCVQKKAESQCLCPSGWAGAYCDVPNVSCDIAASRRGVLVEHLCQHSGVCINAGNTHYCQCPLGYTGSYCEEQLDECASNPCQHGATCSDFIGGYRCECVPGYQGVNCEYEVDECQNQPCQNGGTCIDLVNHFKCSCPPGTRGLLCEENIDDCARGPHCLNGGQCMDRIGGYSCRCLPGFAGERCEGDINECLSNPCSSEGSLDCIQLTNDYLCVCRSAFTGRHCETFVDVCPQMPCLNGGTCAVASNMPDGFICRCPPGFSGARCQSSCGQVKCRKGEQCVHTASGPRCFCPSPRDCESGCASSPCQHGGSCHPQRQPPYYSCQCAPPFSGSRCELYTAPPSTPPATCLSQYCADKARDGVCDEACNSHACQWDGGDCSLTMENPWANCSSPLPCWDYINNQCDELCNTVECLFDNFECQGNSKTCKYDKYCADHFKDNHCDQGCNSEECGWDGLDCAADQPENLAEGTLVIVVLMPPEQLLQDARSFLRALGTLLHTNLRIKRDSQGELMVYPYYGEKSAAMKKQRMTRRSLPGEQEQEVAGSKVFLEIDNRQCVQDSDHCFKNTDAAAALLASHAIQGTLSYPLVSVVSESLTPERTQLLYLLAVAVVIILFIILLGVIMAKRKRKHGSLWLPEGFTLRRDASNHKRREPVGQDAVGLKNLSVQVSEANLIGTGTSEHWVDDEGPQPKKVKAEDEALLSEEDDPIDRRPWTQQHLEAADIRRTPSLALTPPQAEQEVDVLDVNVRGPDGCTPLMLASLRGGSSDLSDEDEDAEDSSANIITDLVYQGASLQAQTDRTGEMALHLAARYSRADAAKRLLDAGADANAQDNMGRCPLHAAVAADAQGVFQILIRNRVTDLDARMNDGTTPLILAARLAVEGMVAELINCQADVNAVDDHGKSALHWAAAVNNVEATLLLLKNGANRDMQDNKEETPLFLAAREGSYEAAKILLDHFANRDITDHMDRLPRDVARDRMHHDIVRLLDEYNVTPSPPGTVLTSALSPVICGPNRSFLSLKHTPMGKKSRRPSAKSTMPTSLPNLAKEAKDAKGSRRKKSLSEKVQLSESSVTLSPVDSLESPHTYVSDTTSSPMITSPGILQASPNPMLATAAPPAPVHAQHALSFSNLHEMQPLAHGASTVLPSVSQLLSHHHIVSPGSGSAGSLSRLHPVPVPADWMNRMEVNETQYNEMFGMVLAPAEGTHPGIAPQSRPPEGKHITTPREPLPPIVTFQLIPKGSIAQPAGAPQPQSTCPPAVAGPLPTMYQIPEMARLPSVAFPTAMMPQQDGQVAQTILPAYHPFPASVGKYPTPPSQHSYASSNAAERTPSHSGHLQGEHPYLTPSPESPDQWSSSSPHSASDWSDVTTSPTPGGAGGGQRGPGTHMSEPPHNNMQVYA
The target of assay [6] is Pro-neuregulin-1, membrane-bound isoform (Homo sapiens) (UniProt Q02297). Put plainly: small molecules binding neuregulin-1 protein – biochemical, small-molecule microarray, fluorescence 635/667, psychiatric disease protein project, primary screen (AID 1075).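 Further: score combines 667 nm spot fluorescence with signal to noise.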 To be noted: NRG1 binding, 635 nm fluorescence, higher = more signal.
Sequence of Pro-neuregulin-1, membrane-bound isoform (Homo sapiens) (Q02297 whole entry, looked up, the tested form may be a part, canonical isoform): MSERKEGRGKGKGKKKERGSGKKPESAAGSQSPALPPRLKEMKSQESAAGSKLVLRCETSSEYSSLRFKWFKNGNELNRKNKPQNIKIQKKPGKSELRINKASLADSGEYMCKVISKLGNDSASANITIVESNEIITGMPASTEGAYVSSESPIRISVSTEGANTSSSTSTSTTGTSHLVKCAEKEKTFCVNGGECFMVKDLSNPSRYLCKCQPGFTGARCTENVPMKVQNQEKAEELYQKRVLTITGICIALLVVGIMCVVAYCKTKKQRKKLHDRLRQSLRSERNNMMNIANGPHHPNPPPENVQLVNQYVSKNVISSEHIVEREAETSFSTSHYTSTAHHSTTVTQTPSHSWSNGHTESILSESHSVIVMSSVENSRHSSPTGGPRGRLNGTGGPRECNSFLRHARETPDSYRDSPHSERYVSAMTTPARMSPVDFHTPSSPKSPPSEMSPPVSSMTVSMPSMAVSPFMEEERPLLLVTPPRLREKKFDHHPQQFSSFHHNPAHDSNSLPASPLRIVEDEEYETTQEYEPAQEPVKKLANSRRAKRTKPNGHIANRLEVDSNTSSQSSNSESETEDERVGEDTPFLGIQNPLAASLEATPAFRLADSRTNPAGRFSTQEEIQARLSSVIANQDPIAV
The test system of assay [7] is Neuregulin-1 EGF-like domain. As to the kind of experiment: small molecules binding NRG1 EGF domain – biochemical, small-molecule microarray, 635 nm fluorescence, primary screen (AID 1081).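 Further: binding of the protein to compounds printed on small-molecule microarray slides.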 To be noted: higher = more signal.
Assay [8] in a line: FRG1 expression reporter modulators in myotubes – cell-based, C2C12 myotubes, firefly/Renilla luciferase, luminescence, FRG1 inhibition for FSHD, primary screen (AID 1084). The conditions noted are these: FRG1 promoter luciferase, higher = more signal, called active from +8 up or from −8 down.
A short description of assay [9]: small molecules captured by biotinylated probe aFST – biochemical, small-molecule microarray, fluorescence 635/667, stem cell growth factor project, primary screen (AID 1086).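 Further: score merges 667 nm fluorescence with signal-to-noise of each printed compound spot.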 To be noted: higher = more signal.
Assay [10] is described as follows: binders of probe aHhip on microarray, primary screen, stem cell growth factor project, biochemical, small-molecule microarray, fluorescence 635/667 (AID 1087).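 Further: score merges spot fluorescence at 667nm with spot signal to noise ratio.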 The conditions noted are these: higher = more signal.

The source made the active and inactive calls.

In the case of `Cc1ccc(F)cc1S(=O)(=O)N[C@@H]1CCN(Cc2ccc(Br)cc2)C1`, the composite z-score is -0.414 in assay [1]; 0.673 in [2]; -0.23 in [3]; -0.207 in assay [4]; 0.414 in assay [5]; -0.107 in [6]. The figures for the composite z-score in assay [7], in assay [9] and in assay [10] were 0.035, 0.258 and -0.0994, respectively. The z-score in assay [8] was -2.08 (inactive).

For `COCCOC(=O)N1C(=O)[C@@]2(c3ccccc31)[C@H](c1ccc(O)cc1)N1[C@H](c3ccccc3)[C@H](c3ccccc3)OC(=O)[C@H]1[C@@H]2C(=O)N1CCN(c2ncccn2)CC1`, the composite z-score was -0.224 in assay [1]; 0.23 in assay [2]; 0.0019 in [3]; 0.644 in [4]; 0.618 in assay [5]; 0.647 in assay [6]. In addition, the composite z-score in [7] was 1.07; in assay [9] it was -0.165; in assay [10] it was -0.0903. The z-score in [8] was -1.27 (inactive).

Take `COc1ccc(C#Cc2ccc3c(c2)[C@]2(C(=O)N3)[C@H](c3ccc(OCCO)cc3)N3[C@H](c4ccccc4)[C@H](c4ccccc4)OC(=O)[C@H]3[C@@H]2C(=O)NC[C@H](O)c2ccccc2)cc1`: the composite z-score was -0.338 in [1]; 0.411 in assay [2]; -0.0276 in assay [3]; 0.422 in assay [4]; 1.16 in assay [5]; 1.55 in assay [6]. Besides, the composite z-score is 1.13 in assay [7], 0.547 in [9] and -0.236 in assay [10]. Besides, the z-score in assay [8] was -0.164 (inactive).

On to `CN(C)c1ccc(C(O)C2C=CC3C(=O)NC(=O)C3N2Nc2ccccn2)cc1` (stereo not given), for which the composite z-score in [1] was -0.142; in assay [2], 1.55; in [3] it was -0.0982; in assay [4], 0.68; in [5] it was 1.5; in [6] it was 1.15. The composite z-score was 1.41 in assay [7], 0.995 in [9] and -0.134 in [10]. The z-score in assay [8] is 2.15 (inactive).

With `C=CCC(OC(C)=O)[C@@H]1[C@@H](N(Cc2cccc3ccccc23)C(=O)Cc2ccc(OC)cc2)c2cc(OCCCO)ccc2N1C(=O)c1ccc(-c2ccccc2)cc1` (stereo not given in full), the composite z-score in assay [1] was 0.112; in assay [2], 0.0969; in assay [3], -0.112; in assay [4] it was -0.153; in assay [5], -0.0051; in assay [6], 0.497. For the same compound, the composite z-score is -0.359 in [7], 0.428 in [9] and -0.201 in [10]. In addition, the z-score in assay [8] was -1.39 (inactive).

As to `COc1ccc(CCNC(=O)[C@@]2(Sc3ccc(C)cc3)CC(=O)N(Cc3ccccc3C(F)(F)F)[C@@H]2c2ccc(CO)cc2I)cc1`, the composite z-score in assay [1] was 0.673; in assay [2], -1.11; in [3], -0.156; in assay [4], 0.116; in [5], -1.11; in [6], 1.99. The composite z-score in assay [7] is 1.01; in assay [9], -0.261; in assay [10], -0.236. Further, the z-score in assay [8] was -1.08 (inactive).

For the compound `Cc1ccccc1C(O)C1C=CC2C(=O)NC(=O)C2N1Nc1ccccn1` (stereo not given), the composite z-score in [1] was 0.888; in assay [2], 0.127; in [3], -0.129; in assay [4], 0.0133; in [5], 0.135; in assay [6] it was 0.401. Moreover, the composite z-score in assay [7] was -0.0441; in assay [9], -0.0817; in assay [10], -0.134. Besides, the z-score in assay [8] is 1.08 (inactive).

For the compound `COc1ccc([Si](C)(C)[C@H]2[C@H](CC(=O)N3Cc4ccccc4C[C@H]3CO)O[C@@]3(C(=O)N(Cc4ccc(N5CCOC5=O)cc4)c4ccccc43)[C@@H]2C)cc1`, the composite z-score was -0.315 in assay [1]; 0.443 in [2]; -0.0583 in assay [3]; 0.345 in [4]; 0.236 in assay [5]; 0.744 in assay [6]. Also, the composite z-score in assay [7] is 1.1; in [9], 0.315; in [10] it was -0.0296. Besides, in assay [8], the z-score is -4.08 (inactive).

`COCCOC(=O)N1C(=O)[C@@]2(c3cc(C#CC4(O)CCCCCC4)ccc31)[C@H](c1ccc(O)cc1)N1[C@H](c3ccccc3)[C@H](c3ccccc3)OC(=O)[C@H]1[C@@H]2C(=O)N1CCN(c2ncccn2)CC1`: the composite z-score in [1] is -0.133; in assay [2] it was 0.837; in [3], 0.0702; in assay [4] it was 0.292; in [5] it was 0.895; in [6] it was 1.33. Further, the composite z-score amounted to 1.24 in assay [7], 0.756 in [9] and 0.132 in assay [10]. In assay [8], the z-score is 0.821 (inactive).

Regarding `CCC#CCN(Cc1ccccc1Br)[C@H](/C=C/C1CC1)[C@@H](O)Cc1ccccc1`, the composite z-score is 0.689 in assay [1]; 0.131 in [2]; -0.17 in assay [3]; -0.548 in assay [4]; -1.46 in assay [5]; -0.285 in assay [6]. Moreover, the composite z-score in assay [7] was -0.33; in assay [9], -0.17; in assay [10], -0.169. In [8], the z-score is -1.96 (inactive).

With `COc1cccc(C)c1NC(=O)O[C@H]1[C@H](OC(=O)Nc2ccccc2-c2ccccc2)[C@H](OC(=O)Nc2ccccc2-c2ccccc2)[C@@H](OC)O[C@@H]1CO`, the composite z-score is -0.205 in [1]; 0.0513 in [2]; 0.137 in [3]; 0.542 in assay [4]; 1.46 in [5]; 1.46 in [6]. The composite z-score in assay [7] is 1.14; in assay [9], 1.48; in assay [10], -0.219. In addition, the z-score in [8] is 0.379 (inactive).

For the compound `C=CCC(OC(C)=O)[C@@H]1[C@@H](N(Cc2ccc(-c3cccc(C(F)(F)F)c3)o2)C(=O)Cc2ccc(OC)cc2)c2cc(OCCCO)ccc2N1C(=O)c1ccc(-c2ccccc2)cc1` (stereo not given in full), the composite z-score in assay [1] was -0.124; in [2] it was 0.004; in [3] it was -0.0796; in [4], 0.0554; in assay [5], -0.57; in assay [6] it was 0.168. For the same compound, the figures for the composite z-score in assay [7], in [9] and in assay [10] were 0.0604, 0.214 and 0.382, respectively. Besides, the z-score in [8] is -0.461 (inactive).

In the case of `CCCC=C(CCC)[C@@H](NP(=O)(c1ccccc1)c1ccccc1)c1ccc(-c2ccccc2)cc1`, the composite z-score in assay [1] was found to be 0.0517; in assay [2] it was 0.887; in [3], 0.112; in [4] it was 0.704; in [5] it was 1.57; in assay [6], 1.19. For the same compound, the composite z-score stood at 1.14 in assay [7], 1.14 in assay [9] and 0.172 in [10]. Moreover, the z-score in assay [8] is -2.1 (inactive).

Consider `C#Cc1cc2ccccc2oc1=O`, for which the composite z-score in assay [1] was 0.985; in assay [2], -0.109; in assay [3], 0.153; in [4], -0.232; in assay [5], -1.81; in [6], 0.785. Besides, the composite z-score in [7] was 1.29; in [9], -0.839; in [10], -0.14. Moreover, the z-score in assay [8] is 1.35 (inactive).

With `CN1C(=O)C2C=CC(C(O)c3cccn3C)N(Nc3ccc([N+](=O)[O-])cc3[N+](=O)[O-])C2C1=O` (stereo not given), the composite z-score in [1] was 0.108; in assay [2] it was -0.0125; in assay [3], 0.157; in [4], 0.162; in assay [5], 1.05; in [6], 0.392. Moreover, the composite z-score in [7] is 0.828; in assay [9] it was 0.477; in assay [10], -0.0631. For the same compound, in assay [8], the z-score is 0.351 (inactive).

Take `COC(=O)C(CC#Cc1ccc2c(c1)[C@]1(C(=O)N2)[C@H](c2ccc(O)cc2)N2[C@H](c3ccccc3)[C@H](c3ccccc3)OC(=O)[C@H]2[C@@H]1C(=O)NC[C@H](O)c1ccccc1)C(=O)OC`: the composite z-score was -0.14 in [1]; 0.249 in [2]; -0.0592 in assay [3]; 1.06 in [4]; 0.791 in assay [5]; -0.0744 in assay [6]. The composite z-score amounted to 1.4 in [7], 0.257 in assay [9] and 0.0749 in [10]. For the same compound, the z-score in assay [8] was 0.798 (inactive).
